We go through nine compounds from PubChem BioAssay (NCATS).

Records with an inconclusive call do not appear. Where a call stands in place of a potency, no number is given. The source made the active and inactive calls. Calls follow the shape of the dose curve; as a rule, active = well fitted cell-killing curve with a large enough effect; inconclusive = small, poorly fitted or top-dose-only effect, or effect the other way; inactive = flat fitted curve, though single readings scatter.
Potency is read from the fitted curve at half-maximal effect.

In this assay the test system is C33A. The assay is described as follows: Primary qHTS to identify gynecologic anti-cancer compounds using libraries of approved drugs and bioactive compounds (AID 1345084). Also: nearly all actives have a fitted effect of over 55% in size. Conditions: Gynecologic cancer cell panel viability, ATPlite luminescence, 48 h; series mostly up to 57.5 µM. Summed up:
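Cytotoxicity screen measuring ATP content by luciferase luminescence. Each compound is applied at five concentrations for 48 h at 37 C with 5% CO2.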
For orientation: In qHTS, concentration-response curves come from the screen itself.
On to `CCN[C@H]1C[C@H](C)S(=O)(=O)c2sc(S(N)(=O)=O)cc21`, for which the Potency entry is “inactive”. To `NC(=O)c1cccnc1` belongs “inactive”; to `O=C(N[C@H](CO)[C@H](O)c1ccc([N+](=O)[O-])cc1)C(Cl)Cl`, “inactive”; to `COc1cc2ncnc(Nc3cccc(Cl)c3)c2cc1OC`, “inactive”.

For `CC(C)C[C@H](NC(=O)[C@H](CCc1ccccc1)NC(=O)CN1CCOCC1)C(=O)N[C@@H](Cc1ccccc1)C(=O)N[C@@H](CC(C)C)C(=O)[C@@]1(C)CO1`, the Potency is 0.316 µM (active). As for `Clc1ccccc1CN1CCc2sccc2C1`, the entry is “inactive”; as for `CCC(=O)O[C@]1(C(=O)SCF)[C@H](C)C[C@H]2[C@@H]3C[C@H](F)C4=CC(=O)C=C[C@]4(C)[C@@]3(F)[C@@H](O)C[C@@]21C`, “inactive”. In the case of `Cc1noc(NS(=O)(=O)c2ccc(N)cc2)c1C`, the Potency result was “inactive”. To `COc1ccc2cc3[n+](cc2c1OC)CCc1cc2c(cc1-3)OCO2` belongs 8.91 µM (active).
